Screens deposited in PubChem BioAssay by National Center for Advancing Translational Sciences (NCATS).
IL1B secr inh – blocks inflammasome-driven IL-1 beta release. THP-1 LPS/ATP IL-1B secretion, AlphaLISA, 16 h; hits give low values. activity change, % at 57.5 µM. 4.7% of 360,000 active. AID 743279; in the data active = activity change below about -50%; inconclusive = mostly about -30% to -49%
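Secreted IL-1B measured by AlphaLISA bead assay after 16 h compound exposure of THP-1 cells; compounds (final up to 57.5 uM) added 1 h before LPS (250 ng/mL) and ATP (1.25 mM) stimulation; lower signal means less secretion.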
TDP1 cell noCPT – qHTS for Inhibitors of human tyrosyl-DNA phosphodiesterase 1 (TDP1): qHTS in cells in absence of CPT | 15% of 420,000 active | Potency, µM (highest dose often 46.2 µM), hits mostly inhibitors | DT40 Tdp1-/- hTDP1 cells, no CPT, ATP luminescence, 48 h; also: nearly all actives have a fitted effect of over 55% in size
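Chicken DT40 Tdp1-/- cells complemented with human TDP1, screened without camptothecin (DMSO vehicle only), 400 cells/well. Compounds pin-transferred, cells incubated at 37 °C for at least 48 hr. Growth read as ATP-dependent luminescence (CellTiter-Glo, 30 min at RT).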
ELG1 DNA repair – inhibitors of ELG1-dependent DNA repair in HEK293T cells; HEK293T ELG1-luciferase reporter, luminescence, 16 h; DNA damage induced by 5-fluorouridine; Potency, µM (highest dose often 46.1 µM), hits mostly inhibitors; 2.3% of 330,000 active; AID 504467; also: nearly all actives have a fitted effect of over 55% in size
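Luminescence from the luciferase reporter, measured 30 min after ONE-Glo reagent at room temperature, was the read-out. Beforehand, 2,000 cells per well were exposed for 16 hr at 37 °C to 5-fluorouridine together with compound or vehicle.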
TDP1 cell CPT – DT40-hTDP1 cell growth loss with CPT | chicken DT40 Tdp1-/-;hTDP1 cells + 20 nM CPT, ATP luminescence, 48 h | Potency, µM (top dose mostly 46.2 µM), most hits filed as inhibitors | 12% of 420,000 active | AID 686979; also: nearly all actives have a fitted effect of over 55% in size
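Cell growth measured by CellTiter-Glo luminescence after a minimum 48 h, 37 C compound exposure with 20 nM CPT in Tdp1-knockout DT40 cells stably expressing hTDP1, seeded 400/well; qHTS titration format.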
HT1080NT lethal – kills 2HG-producing HT-1080-NT fibrosarcoma cells; HT-1080-NT fibrosarcoma viability, CellTiter-Glo ATP luminescence, 48 h; Potency, µM (series often up to 46.1 µM), most hits filed as cytotoxic; 1.6% of 360,000 active;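 also: NT is the 2HG producing partner of a matched IDH1 knockdown line; nearly all actives have a fitted effect of over 55% in size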
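Toxicity toward the 2HG-producing NT line was scored as %Activity, normalised to DMSO and no-cell wells, from CellTiter-Glo luminescence after 48 hours' treatment.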
HT1080 IDH1KD tx – kills HT-1080 cells with IDH1 knockdown; HT-1080 IDH1 knockdown viability, ATP luminescence, 48 h; 2% of 360,000 active; AID 686971; Potency, µM (doses to about 46.1 µM), usual class: cytotoxic
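IDH1KD HT-1080 cells, 750/well, RPMI + 5% FBS; compound pinned after 2 h settling; 48 h, 37 °C; CellTiter-Glo luminescence; % activity normalised to DMSO and no-cell wells; curves fitted, classed by r2 and efficacy.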
Hits are given with their value; - = inactive; ? = inconclusive; . = no result given; [ ] = another dose, or the depositor's remark. Rows were chosen to be rich in hits. Some 19% of all compounds tested hit in one or more screens of this group. Unless noted, calls follow the shape of the dose curve; as a rule, active = well fitted curve in the direction sought with a large enough effect; inconclusive = small, poorly fitted or top-dose-only effect, or another doubt; inactive = no such curve, though single readings can be large; an effect the other way counts as inactive or inconclusive.

SMILES	IL1B secr inh	TDP1 cell noCPT	ELG1 DNA repair	TDP1 cell CPT	HT1080NT lethal	HT1080 IDH1KD tx
CCN(CC)c1ccc(NC(=O)CCS(=O)(=O)c2ccc3c(c2)oc(=O)n3C)c(C)c1	.	-	.	?	.	.
O=C(NC1CCCc2c1cnn2-c1ccc(F)cc1F)c1ccccc1N1CCOCC1 (centres undefined)	-	23µM	-	?	-	-
COc1ccc(Cl)cc1NC(=O)CN1C(=O)COc2ccc(S(=O)(=O)NC3CCCC3)cc21	.	-	.	-	.	.
COc1ccccc1CNS(=O)(=O)c1cc(C)ccc1OC	-	-	-	-	-	-
O=C(c1ccccc1)c1ccc2ccccc2c1	-	-	.	-	-	-
CN(C)CCN(C(=O)C1=COCCO1)c1nc2ccc(F)cc2s1	-	-	.	-	-	-
Cc1nnsc1NC(=O)OCc1ccc(C(C)(C)C)cc1	-	8.2µM	-	14.6µM	-	-
CCN(C(=O)COC(=O)c1ccccc1NCc1ccco1)c1c(N)n(Cc2ccccc2)c(=O)[nH]c1=O	-	?	.	?	-	-
COC(=O)CN(c1ccccc1)S(=O)(=O)c1ccc(F)cc1	-	-	-	-	-	-
CCCCN(CC)Cc1ccc(CNC(=O)Nc2ccc(F)cc2)o1	-	5.6µM	?	4.5µM	10µM	?
CC(C)C[C@H]1CNC(=S)N1C[C@H]1CCCN1C[C@H](Cc1ccccc1)N1C[C@H](Cc2ccc(O)cc2)N(CC2CCCCC2)C1=S	?	23µM	.	16µM	15µM	16µM
Cc1nn(C)c(=O)c(N)c1-c1cc(-c2ccc(Cl)c(Cl)c2)n[nH]1	-	6.5µM	-	13µM	-	-
CCOC(=O)c1c(NC(=O)CSc2nc3cc(Cl)ccc3c(=O)n2Cc2ccco2)sc(C(=O)N(C)C)c1C	-58	?	3.3µM	?	?	?
CCCCCCCCCC(=O)OCC(CO)OC(=O)CCCCCCCCC (centres undefined)	.	-[4.12 µM]	.	-[4.12 µM]	.	.
Cc1ccc2[nH]c(=O)c(CN(Cc3ccccc3)Cc3nnnn3Cc3ccccc3)cc2c1	.	12.6µM	.	?	.	.
COc1ccc(Cl)cc1C(=O)NNC(=S)NC(=O)c1cc(-c2ccccc2)nc2ccccc12	-	?	-	?	?	?
CC(=O)N1CCc2ccc(S(=O)(=O)N3CCc4ccccc43)cc21	-	5.17µM	?	20.6µM	-	-
CC(C)(C)c1ccc(-n2ncc3c2CCCC3NC(=O)c2ccncc2)cc1 (centres undefined)	-	10µM	.	12µM	-	-
Cc1ccc2cccc(OCC(=O)Nc3cccc(S(=O)(=O)N4CCCC4)c3)c2n1	-71.0	16.4µM	18.3µM	20.6µM	-	-
Cc1cc(NC(=O)CSC2=NS(=O)(=O)c3ccccc3N2)no1	-	-	-	-	-	-
CCc1cccc(NS(=O)(=O)c2ccc(-n3cccn3)cc2)c1	-	21µM	-	16µM	?	-
CCOC(=O)c1c(Nc2ccccc2OCCOC)n[nH]c1C	?	-	20.6µM	?	-	-
Cc1[nH]nc2c1C(=O)CCC2	-	18µM	-	23µM	-	-
CN(CC(=O)O)Cc1oc(CO)cc(=O)c1O	-	-	.	-	-	-
OC(COCC(F)(F)C(F)(F)C(F)(F)C(F)F)Cn1c2ccc(Cl)cc2c2cc(Cl)ccc21 (centres undefined)	-97	2.6µM	-	3.7µM	?	?
SMILES	IL1B secr inh	TDP1 cell noCPT	ELG1 DNA repair	TDP1 cell CPT	HT1080NT lethal	HT1080 IDH1KD tx
COc1ccc([C@@H]2C[C@H]3[C@@H](CN2S(=O)(=O)c2ccccc2)C(=O)C[C@@H](c2cccc4ccccc24)N3S(=O)(=O)c2ccc(C)cc2)cc1	-	-	.	-	-	-
CCOC(=O)c1c(C)c(-c2ccccc2)n(CC(=O)NC2CCCCC2)c1C	.	-	.	-	.	.
O=S(=O)(c1ccc(Cl)cc1)N1CCC2(CC1)CO2	-57	-	-	?	-	-
Cc1ccc2c(c1)nnn2C1CCN(CC(=O)NCCc2ccccc2)CC1	-68.1	?	?	?	-	-
Cc1cccc(C(=O)Nc2ccc(C(=O)N/N=C/c3ccc4c(c3)OCO4)cc2)c1	-	?	-	-	?	-
CCOc1cc(CO)cc(Br)c1OCC(N)=O	-	-	-	-	-	-
CN(C)S(=O)(=O)c1cccc(N=c2scc(-c3ccc4c(c3)NC(=O)CO4)n2CC2CCCO2)c1 (centres undefined)	-	7.31µM	23.1µM	6.51µM	?	?
Cc1ccc(C(=O)N(Cc2cc3cccc(C)c3nc2N(C)C)CC2CCCO2)cc1 (centres undefined)	.	-	.	-	.	.
Cc1ccc(NC(=O)c2ccc(CSc3ccccn3)cc2)cc1	?	23.1µM	-	?	-	-
O=C(CCSc1ccc(F)cc1)NNC(=O)c1ccccc1Cl	-	-	-	-	-	-
